The list is not random: actives were taken first. Their share in the collection is about 2.7%.
GSIS activator = primary screen for activators of insulin secretion dependent on glucose, INS-1E cells, GLuc reporter luminescence. INS-1E GLuc reporter insulin secretion, 2-3 h. activation, % at 16.6 µM. 370,000 compounds, 0.61% hits. AID 743287;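 active means lowest replicate activation of at least 40%, so every replicate reaches that level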;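 further: 0% = median of neutral control wells and 100% = median of IBMX positive control wells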
Wnt bcat act = activators of Wnt/beta-catenin signaling; Wnt/beta-catenin reporter cell assay, activator, plate reader; activation, % at 9.35 µM; 300,000 compounds, 1.2% hits; AID 743398; in the data active means activation above about 30%, passing the limit was not always enough; inconclusive means no clear call, values can overlap the other calls;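 further: 0% = neutral control wells and 100% = positive control wells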
MITF act = activators of MITF-driven TRPM1 promoter activity in SK-MEL-5 cells; SK-MEL-5 TRPM1-promoter luciferase, 24 h; % of positive control, neutral wells = 0; activation, % at 12.5 µM; 300,000 compounds, 0.75% hits; AID 588334;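 active means mean activation of at least 80% with every replicate also reaching 80%; inconclusive means mean reaches 80% but some replicate falls short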;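 further: 0% = neutral control wells and 100% = parthenolide positive control wells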
CFTR F508del cor = CFTR F508del correction in bronchial cells; AID 720511; 350,000 compounds, 0.36% hits; activity (quench increase), % at 7.58 µM; CFBE cells, YFP halide quenching; stimulated with forskolin plus potentiator P3; % fluorescence drop versus neutral controls;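 active means mean added fluorescence quench of at least 8% versus neutral control, with both replicates also reaching 8%; inconclusive means only one of the mean or replicate conditions met; inactive means mean below 8% and not both replicates reaching 8%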;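 further: cells transiently co-express mutant CFTR-F508del with the halide-sensitive YFP; corrector assay measuring rescue of mutant channel to the surface after 24 h compound exposure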
HIV Env fusion = blocks HIV Env-driven cell-cell fusion; 360,000 compounds, 1.1% hits; HeLa-JRFL Env/CEM21 cell fusion, luciferase; inhibition, % at 12.3 µM;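 active means mean replicate inhibition score of at least 50 and every replicate individually at or above 50; inconclusive means only one of the two criteria met; inactive means mean below 50 and not all replicates reaching 50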;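 further: 0% = plate neutral controls and 100% = maraviroc near 300 nM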
The depositor's hits bear a star; i = inactive; ? = inconclusive; . = no result shown; [ ] = remark or other dose.

SMILES	GSIS activator	Wnt bcat act	MITF act	CFTR F508del cor	HIV Env fusion
Cc1cc(N2CCCC2=O)cc(C)c1S(=O)(=O)NCCOc1ccc(C(C)(C)C)cc1	-21	3	10	.	85*
CCOC(=O)CSc1nc2cc(C)cc(C)c2cc1C#N	.	.	43	.	.
Cn1c(=O)n(C)c2cc([N+](=O)[O-])c(N3CCN(C(=O)c4ccccc4Cl)CC3)cc21	.	.	-17	.	90*
C=CCc1ccc(OCCOc2ccc(/C=N/n3cnnc3)cc2OCC)c(OC)c1	61*	0	-38	.	.
COc1ccc(/C=C2\CCOC2=O)cc1	.	.	10	.	6
O=C(c1cc2cc(F)ccc2[nH]1)N1CCc2ccccc21	7	42*	54	0	-45
Cc1scc(C(=O)N/N=C/c2ccc(Cl)s2)c1C	-2	58*	44	0	.
CN1CCN(C(=O)C[C@@H]2CC[C@@H]3[C@H](COc4ccc(NC(=O)C5CCCC5)cc4C(=O)N3C)O2)CC1	3	.	.	-1	.
CCC(=O)N[C@H]1CC[C@H](CC(=O)NCC2CC2)O[C@H]1CO	10	.	.	0	.
CCOc1ccc2cc(C#N)c(SCC(=O)N3CCOCC3)nc2c1	21	8	62	.	-172
C[C@H]1CCCCO[C@@H](CN(C)Cc2ccc(C(F)(F)F)cc2)[C@@H](C)CN([C@@H](C)CO)C(=O)c2cc(NC(=O)Nc3cccc4ccccc34)ccc2O1	-2	.	.	1	61*[16.7 µM]
OC(c1ccccc1)(c1ccccc1)C1CCN(CCCOc2ccc(F)cc2)CC1	-42	-3	.	-1	-5
COC(=O)c1cc(-c2ccc(OC)cc2)on1	-48	-3	13	-1	-4
COc1cccc(Cl)c1NC(=O)N1CCc2c([nH]c3ccccc23)C1C(F)(F)F (stereo not given)	-7	-1	17	0	83*
CCN1C(=O)[C@H]2[C@@H](c3ccc(-c4ccc(Cl)c(Cl)c4)cc3)N[C@@](C)(C(=O)OC)[C@H]2C1=O	-12	-6	3	8.2*	8
COc1ccc(OC)c(-c2nnc3n2N=C(c2ccc(OC)c(OC)c2)CS3)c1	80*	-20	-48	9.5*	i
OC(c1ccccc1)(c1ccccc1)C1CCN(CCCOc2ccc(C(F)(F)F)cc2)CC1	654*	-15	.	-2	-2
CCN1/C(=C/c2ccc3cc(C)ccc3[n+]2CC)Sc2ccccc21	-41	-2	-101	-38	-29
Cc1noc(C)c1NC(=O)Nc1ccc2c(c1)C(=O)N([C@@H](C)CO)C[C@@H](C)[C@@H](CN(C)CC1CCCCC1)OCCCC[C@@H](C)O2	20	.	.	0	-85[16.7 µM]
CCC(=O)Nc1ccc2c(c1)C(=O)N(C)C[C@@H](OC)[C@@H](C)CN(Cc1ccncc1)[C@H](C)CO2	13	.	.	1	-5[16.7 µM]
COc1ccc(COC(=O)NC2CCN(S(=O)(=O)c3ccc(OC)cc3)CC2)cc1	.	-7	11	.	56*
c1ccc(CCN(Cc2ccccc2)Cc2nc(C3CC3)no2)cc1	2	-2	-4	8.9*	2
O=C(C[C@@H]1C[C@H]2c3cc(NC(=O)Cc4ccncc4)ccc3O[C@H]2[C@@H](CO)O1)NCc1ccc2c(c1)OCO2	-21	.	.	2	-13[16.7 µM]
CCN(Cc1ccccc1)S(=O)(=O)c1ccc(C(=O)Nc2nnc(C)o2)cc1	54*	0	-10	-4	-1
Cc1cccc(C(=O)NNC(=O)Nc2ccccc2)c1	-8	.	-18	.	-12
SMILES	GSIS activator	Wnt bcat act	MITF act	CFTR F508del cor	HIV Env fusion
CC1(Cc2cc(Cl)ccc2C(F)(F)F)C(=O)Nc2ccc(-c3ccc(F)c(Cl)c3)cc21 (stereo not given)	283*	-2	.	-6	28
Cc1ccc(C(C(=O)NC2CCCC2)N(Cc2ccc(F)cc2)C(=O)c2snc(C(N)=O)c2N)o1 (stereo not given)	-14	1	-8	-3	65*
NNC(=O)c1[nH]c2ccc(Cl)cc2c1-c1ccccc1	-3	-1	-4	17*	-206
Cc1nc(N2CCC(C)CC2)c2oc3ccccc3c2n1	.	.	-9	.	.
N#CC1c2ccccc2-c2ccccc2N1C(=O)c1ccccc1 (stereo not given)	21	-3	.	11*	13
COc1ccc2c3c([nH]c2c1)[C@@H](CO)N(C(C)=O)CC31CN(S(=O)(=O)c2ccccc2)C1	-5	.	.	1	.
Cc1noc(C)c1NC(=O)N(C)C[C@H]1Oc2ccc(NC(=O)NC3CCCCC3)cc2C(=O)N([C@@H](C)CO)C[C@H]1C	0	.	.	-1	.
CCN1C=CC(=C2C(=O)c3ccccc3C2=O)C=C1	.	.	-98	.	73*
COc1ccc(O)c(/C=N/NC(=O)c2ccc(N3CCCC3=O)cc2)c1	-1	-2	-6	8.0*	-8
O=C(NC1CCCC1)C(c1ccncc1)N(C(=O)c1csnn1)c1ccc(F)cc1 (stereo not given)	7	0	8	1	6
CO[C@@H]1CN(C)C(=O)c2cc(NC(=O)C3CCOCC3)ccc2OC[C@@H](C)N(CC2CC2)C[C@H]1C	12	.	.	-1	-12[16.7 µM]
Cc1ccc(Sc2cnc3ccccc3n2)cc1	.	.	89*	.	.
O=C(NN=C1CCCC1)c1cc(-c2ccccc2)n[nH]1	48*	.	7	.	1
c1ccc(COc2cccc(-c3cc4nc(NCCOc5ccccc5)ccn4n3)c2)cc1	.	-8	.	0	23
O=C(C[C@@H]1C=C[C@@H](NS(=O)(=O)c2ccc(F)cc2)[C@H](CO)O1)NCc1ccccc1F	3	.	.	1	.
C[C@H]1CN([C@@H](C)CO)C(=O)Cc2cc(NC(=O)Cc3ccccc3)ccc2O[C@@H]1CN(C)C(=O)Nc1ccc(F)cc1	-4	.	.	1	.
O=c1oc(/C=C/c2ccccc2)nc2sc3c(c12)CCC3	.	6	105*	.	-85
Cn1nccc1C(=O)N/N=C/c1ccccc1[N+](=O)[O-]	2	41*	50	1	-16
COC(=O)C[C@H]1C=C[C@@H](NC(=O)c2ccccc2)[C@@H](CO)O1	-1	.	.	7	-2[16.7 µM]
C(=N\Nc1nc(-c2ccccc2)cs1)/c1ccco1	0	.	97*	.	-72
O=C(Cc1ccc(Cl)cc1)Nc1ncc([N+](=O)[O-])s1	-10	7	20	-1	-24
COc1ccc(-c2nc(-c3ccccn3)no2)cc1	11	-29	-85	2	62*
c1ccc2c(c1)oc1c(Nc3ccc4c(c3)OCO4)ncnc12	.	33*	42	.	.
CC(=O)OC1[C@H](Oc2c(O)c(C)c3c4c2[C@@H](C)CC[C@@H]4[C@@H](C)C[C@@H]3C=C(C)C)OC[C@@H](O)[C@@H]1O (stereo not given in full)	.	-3	-5	0	22
N#Cc1ccccc1NC(=O)Nc1cccc(Cl)c1	.	.	-12	.	.
O=C(NC(=S)Nc1cccc([N+](=O)[O-])c1)c1ccccc1	12	32*	.	-1	2
C[C@@H]1CN([C@H](C)CO)C(=O)c2cc(NC(=O)c3ccncc3)ccc2O[C@@H](C)CCCCO[C@@H]1CN(C)CC1CCCCC1	0	.	.	-1	10[16.7 µM]
CC1CCc2nc(N)c(C#N)c(-c3ccncc3)c2C1 (stereo not given)	78*	.	.	.	-13
COc1ccc(-c2[nH]c3ccccc3c2SCCNC(=O)c2cc3ccccc3oc2=O)cc1	.	6	.	-2	-3
C[C@H]1CN([C@@H](C)CO)C(=O)c2cc(NC(=O)CCCN(C)C)ccc2O[C@H]1CN(C)C(=O)NC1CCCCC1	-1	.	.	0	-5[16.7 µM]
